From PubChem
TIM10 inh = growth inhibitors of isogenic TIM10 control yeast, primary screen, counter-screen for tim10-1 yeast inhibitor project, luminescence, uHTS. S. cerevisiae TIM10 strain growth, BacTiter-Glo luminescence, 24 h. inhibition, % at 10 µM. 330,000 tested, 1.4% active;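 active = inhibition of 40% or more at the single tested concentration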;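 note: wild-type TIM10 isogenic control strain grown at permissive 25 °C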
NALP3 yeast inh = NALP3 inflammasome inhibitors in reconstituted yeast, primary screen, luminescence, uHTS. 330,000 tested, 0.39% active. Yeast reconstituted NLRP3/ASC/caspase-1, beta-gal luminescence, 24 h. inhibition, % at 10 µM. AID 2825, 2010;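 active = inhibition of 50% or more; inactive = inhibition below 50%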
tim23-1 inh = growth inhibitors of tim23-1 mutant yeast, primary screen, luminescence, uHTS | S. cerevisiae tim23-1 growth, BacTiter-Glo luminescence, 24 h | inhibition, % at 20 µM | 330,000 tested, 1.3% active;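 active = growth inhibition of the mutant yeast at or above 50%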;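 note: temperature-sensitive mutant grown at 25 °C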
tim10-1 inh = growth inhibitors of tim10-1 mutant yeast, primary screen, luminescence, uHTS; 330,000 tested, 2.2% active; inhibition, % at 20 µM; S. cerevisiae tim10-1 ts strain growth, BacTiter-Glo, 24 h; AID 463190, 2010;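 active = inhibition of at least 40%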;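 note: mutant grown at 25 °C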
NALP1 yeast inh = NALP1 inflammasome inhibitors in reconstituted yeast, colorimetric, S. cerevisiae, triplicate retest; inhibition, % at 10 µM; 280,000 tested, 0.61% active; S. cerevisiae NALP1/ASC/caspase-1 growth, X-gal OD620, 72 h; AID 2071, 2009; in the data active = inhibition mostly above about 24%, no sharp cut-off; inactive = mostly below about 32%
SKKanGAS inh = S. pyogenes SKKanGAS growth inhibitors in kanamycin, primary screen, streptokinase expression inhibitor project, SKKanGAS strain, BacTiter-Glo luminescence; 300,000 tested, 1.3% active; 6 h; inhibition, % at 7.5 µM;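 active = mean replicate score, as percent of positive control median, at least 50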;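 note: strain carries kanamycin resistance gene driven by streptokinase promoter and grows in 40 µg/ml kanamycin; loss of luminescence reflects streptokinase promoter inhibition or plain growth inhibition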
NALP3 yeast conf = NALP3 inhibitors retested in yeast, confirmation, luminescence, single concentration; shares compounds with NALP3 yeast inh; yeast expressing human NALP3; inhibition, % at 10 µM; 1,300 tested, 81% active; AID 435006, 2010; in the data active = inhibition above about 48%
Casp1 ASC ctr = CASP1-PYCARD signaling inhibition in yeast, confirmatory test, counterassay for NLRP3 inhibitor program, one-dose. shares compounds with NALP3 yeast inh. yeast expressing Caspase-1-ASC, luminescence counter screen. inhibition, % at 10 µM. 1,000 tested, 66% active. AID 488784, 2010
NALP3 yeast rt = NALP3 inhibitors in yeast, repeat test, confirmation, luminescence, single concentration, retest; shares compounds with NALP3 yeast inh; yeast expressing human NALP3, luminescence read-out; inhibition, % at 10 µM; 1,000 tested, 53% active; AID 488794, 2010
Large screens that a line does not name were inactive (follow-up assays come after a bar, where shown). Most compounds without a hit are left out; they make up all but 4.9% or so of the library. Cut-off read from the data, not from the text of the source, unless noted: active = inhibition above about 50%; inactive = the rest.

C[C@]12CC(=O)CC1CCC1C2CC[C@@]2(C)C1CC[C@@H]2O (some centres not stated)	NALP3 yeast inh 60, NALP1 yeast inh 42 | NALP3 yeast conf 61 | Casp1 ASC ctr 63 | NALP3 yeast rt inactive
COc1ccc(Cn2c(O)c(/C=N/NC(=O)c3ccccc3O)c(=O)[nH]c2=O)cc1	none
O=C(N/N=C/c1c(O)n(Cc2ccc(F)cc2)c(=O)[nH]c1=O)c1ccccc1O	SKKanGAS inh 97
CCC1C=CC=CC[C@H](C)[C@@H](O)[C@](C)(O)C(=O)[C@@H](C)[C@H](O)[C@@H](C)C(=O)[C@H](C)[C@@H](O)[C@H](C)C=CC(=O)OC2[C@@H](C)C(CC1)OC1(CC[C@@H](C)C(C[C@H](C)O)O1)[C@@H]2C (some centres not stated)	NALP3 yeast inh 82 (no result: NALP1 yeast inh, SKKanGAS inh) | NALP3 yeast conf 88 | Casp1 ASC ctr 57 | NALP3 yeast rt 72
COC(=O)C1=C(c2ccc(OC(F)(F)F)cc2)C[C@@H]2CC[C@H]1N2C(=O)NCc1cccc2ccccc12	none (no result: NALP1 yeast inh, SKKanGAS inh)
NC(=O)c1cc(N2CC2)c([N+](=O)[O-])cc1[N+](=O)[O-]	none (no result: NALP1 yeast inh)
C[C@]12CCC3C(CC[C@@H]4CC(=O)CC[C@]34C)C1CC[C@@H]2O (some centres not stated)	NALP3 yeast inh 68 (no result: NALP1 yeast inh, SKKanGAS inh) | NALP3 yeast conf 58
CCOC(=O)C1(c2ccccc2)Oc2ccccc2C(c2ccc(OC)cc2)=C1C(=O)OC (configuration not stated)	none (no result: NALP3 yeast inh, NALP1 yeast inh, SKKanGAS inh)
CC(C)Oc1ccc(CCN)cc1Cl	NALP3 yeast inh 53, NALP1 yeast inh 44 | NALP3 yeast conf 57 | Casp1 ASC ctr inactive | NALP3 yeast rt inactive
C[C@]12CCC(=O)C[C@@H]1CC[C@@H]1[C@@H]2CC[C@]2(C)[C@@H](O)CC[C@@H]12	NALP3 yeast inh 50 (no result: NALP1 yeast inh, SKKanGAS inh) | NALP3 yeast conf 55 | Casp1 ASC ctr 60 | NALP3 yeast rt inactive
C[C@]12CCC(=O)C[C@@H]1CC[C@@H]1[C@@H]2CC[C@@]2(C)[C@H]1CC[C@]2(C)O	none (no result: TIM10 inh, NALP3 yeast inh, tim23-1 inh, tim10-1 inh, SKKanGAS inh)
CC(C)COC(=O)c1ccccc1C(=O)OCC(C)C	none
COC(=O)C1=C(c2ccc(OC(F)(F)F)cc2)C[C@@H]2CC[C@H]1N2C(=O)NCc1cc(C)oc1C(F)(F)F	none (no result: NALP1 yeast inh, SKKanGAS inh)
O=C(c1cc(F)ccc1F)C1CCCN(CCCc2ccccc2)C1 (configuration not stated)	none
C=CCn1c(O)c(C(C)=Nc2ccc(N(CC)CC)cc2)c(=O)[nH]c1=O	SKKanGAS inh 76
CC1(C)C(=O)CC[C@@]2(C)C1=CCC1C2CC[C@]2(C)C(=O)CCC12 (some centres not stated)	NALP3 yeast inh 59 (no result: NALP1 yeast inh, SKKanGAS inh) | NALP3 yeast conf 48
CCOc1cc(CNCCc2c[nH]c3ccccc23)cc(Cl)c1OCC	NALP1 yeast inh 54
CCCCCCC(=O)N/N=C/c1c(O)n(CCc2ccccc2)c(=O)[nH]c1=O	SKKanGAS inh 86
C=CCn1c(O)c(C(C)=Nc2ccc(N(C)C)cc2)c(=O)[nH]c1=O	none
C[CH2][Hg][S]c1ccccc1C(=O)O	NALP3 yeast inh 98 (no result: NALP1 yeast inh, SKKanGAS inh) | NALP3 yeast conf 99 | Casp1 ASC ctr 100 | NALP3 yeast rt 99
COC(=O)C1=C(c2ccccc2)C[C@@H]2CC[C@H]1N2C(=O)NCCO	none (no result: NALP1 yeast inh)
O=C(c1ccc(F)c([N+](=O)[O-])c1)N1CC2CC(C1)c1cccc(=O)n1C2 (configuration not stated)	none
C=CCn1c(O)c(C(CC)=Nc2ccc(N(CC)CC)cc2)c(=O)[nH]c1=O	SKKanGAS inh 101
C[C@]12CCC3C(CC[C@H]4C[C@@H](O)CC[C@]34C)[C@H]1CC[C@H]2O (some centres not stated)	NALP3 yeast inh 51 (no result: NALP1 yeast inh, SKKanGAS inh) | NALP3 yeast conf 57
CC12CCC3C(CCC4C/C(=N/O)CCC43C)C1CCC2O (configuration not stated)	NALP3 yeast inh 63 | NALP3 yeast conf inactive | Casp1 ASC ctr 63 | NALP3 yeast rt inactive
CCCCn1c(O)c(C(CC)=Nc2ccc(OCC)cc2)c(=O)[nH]c1=O	SKKanGAS inh 55
O=c1c2ccccc2nc(-c2ccc(Cl)cc2Cl)n1-c1nccs1	none (no result: NALP1 yeast inh)
CCCCC/C(=N\O)c1c[nH]c2ccccc12	NALP3 yeast inh 55 | NALP3 yeast conf 57 | Casp1 ASC ctr 53 | NALP3 yeast rt inactive
COC(=O)C1=C(c2ccc(F)cc2F)C[C@@H]2CC[C@H]1N2C(=O)NC1Cc2ccccc2C1	none (no result: NALP1 yeast inh, SKKanGAS inh) | NALP3 yeast conf inactive
CCCCCCC(=O)N/N=C/c1c(O)n(C2CC2)c(=S)[nH]c1=O	none
CCCCC/C(=N/O)c1c(C)[nH]c2ccccc12	none
N#CCCn1cc(C(=O)Nc2ccccc2Cl)c(-c2ccc([N+](=O)[O-])cc2)n1	none
O=C(N/N=C/c1c(O)n(CCc2ccccc2)c(=O)[nH]c1=O)c1ccccc1O	SKKanGAS inh 103 (no result: NALP1 yeast inh)
CCCCCCC(=O)N/N=C/c1c(O)n(C(C)CC)c(=S)[nH]c1=O (configuration not stated)	SKKanGAS inh 90
CCCC(=O)NC(Oc1ccc(Cl)cc1Cl)C(Cl)(Cl)Cl (configuration not stated)	none
C[C@]12CC[C@H](O)CC1C(=O)CC1C2CC[C@@]2(C)C1CC[C@@H]2O (some centres not stated)	none (no result: NALP1 yeast inh, SKKanGAS inh) | NALP3 yeast conf inactive | Casp1 ASC ctr 50 | NALP3 yeast rt inactive
COc1cc(OC)c([C@H]2C=C(C)[C@H]3C[C@@H]2C3(C)C)c(OC)c1	SKKanGAS inh 97 (no result: NALP1 yeast inh)
O=C(N/N=C/c1c(O)n(CCc2ccc(F)cc2)c(=O)[nH]c1=O)c1ccccc1	none (no result: NALP1 yeast inh)
COCCNCCOc1ccc(C(C)(C)c2ccccc2)cc1	none
O=C(N/N=C/c1c(O)n(Cc2ccccc2)c(=O)[nH]c1=O)c1ccccc1O	SKKanGAS inh 84
CC(=O)Nc1cc(C(=O)N2CCC3(CC2)OCCO3)ccc1Sc1ccc(F)cc1	none (no result: SKKanGAS inh)
